From PubChem BioAssay AID1159580 (chemical genetic matrix, 2015)
Where “and” joins values, the source holds several entries; their conditions need not be identical. Identical values can stand only once. Among all 5,500 compounds or so, about 2,000 (36%) were called active. Inconclusive results (about 18%) are left out. The list shows a part of the results. Values without a mark were called inactive. No stated cut-off is given here; in the data, active means normalized growth mostly below about 0.91 (no sharp cut-off); inconclusive means no clear call, values can overlap the other calls; inactive means mostly above about 0.92.

Assay: chemical genetic growth profiling, strain panel (AID 1159580);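 further: tested at 20 µM; growth read once vehicle control cultures reached saturation at 30 °C; 1 = growth at the plate median or of vehicle wells; lower values mean less growth of the strain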
Settings: S. cerevisiae deletion strains, growth OD

SMILES: CC(C)CCCC(C)[C@H]1CCC2C3CC=C4CC(=O)CC[C@]4(C)C3CC[C@@]21C (stereo not given in full)
- normalized growth (locus YAL021C, strain ccr4, active compounds read low): 0.976
- normalized growth (locus YAL026C, strain drs2, active compounds read low): 0.985
- normalized growth (locus YAL030W, strain snc1, active compounds read low): 0.989
- normalized growth (locus YBL061C, strain skt5, active compounds read low): 1
- normalized growth (locus YBR009C, strain hhf1, active compounds read low): 1.04
- normalized growth (locus YBR021W, strain FUR4, active compounds read low): 0.962
- normalized growth (locus YBR023C, strain chs3, active compounds read low): 0.988
- normalized growth (locus YBR171W, strain sec66, active compounds read low): 0.992
- normalized growth (locus YBR229C, strain ROT2, active compounds read low): 0.961
- normalized growth (locus YBR231C, strain swc5, active compounds read low): 1.01
- normalized growth (locus YBR279W, strain paf1, active compounds read low): 1
- normalized growth (locus YCL011C, strain gbp2, active compounds read low): 0.986
- normalized growth (locus YCL016C, strain dcc1, active compounds read low): 1
- normalized growth (locus YCL029C, strain bik1, active compounds read low): 0.999
- normalized growth (locus YCL061C, strain MRC1, active compounds read low): 0.99
- normalized growth (locus YCL069W, strain vba3, active compounds read low): 0.994
- normalized growth (locus YCR088W, strain abp1, active compounds read low): 0.99
- normalized growth (locus YDL005C, strain med2, active compounds read low): 0.99
- normalized growth (locus YDL035C, strain GPR1, active compounds read low): 0.953
- normalized growth (locus YDL040C, strain nat1, active compounds read low): 0.975
- normalized growth (locus YDL074C, strain BRE1, active compounds read low): 0.937
- normalized growth (locus YDL101C, strain DUN1, active compounds read low): 0.971
- normalized growth (locus YDL185W, strain tfp1, active compounds read low): 0.982
- normalized growth (locus YDL192W, strain arf1, active compounds read low): 0.932
- normalized growth (locus YDR001C, strain nth1, active compounds read low): 0.99
- normalized growth (locus YDR069C, strain doa4, active compounds read low): 1
- normalized growth (locus YDR101C, strain arx1, active compounds read low): 1.03
- normalized growth (locus YDR137W, strain rgp1, active compounds read low): 0.895
- normalized growth (locus YDR150W, strain NUM1, active compounds read low): 0.978
- normalized growth (locus YDR159W, strain sac3, active compounds read low): 0.999
- normalized growth (locus YDR162C, strain NBP2, active compounds read low): 0.939
- normalized growth (locus YDR195W, strain ref2): 1.03
- normalized growth (locus YDR297W, strain sur2, active compounds read low): 0.994
- normalized growth (locus YDR318W, strain mcm21, active compounds read low): 0.922
- normalized growth (locus YDR334W, strain swr1, active compounds read low): 0.968
- normalized growth (locus YDR335W, strain msn5, active compounds read low): 0.984
- normalized growth (locus YDR388W, active compounds read low): 0.964
- normalized growth (locus YDR392W, strain spt3, active compounds read low): 0.932
- normalized growth (locus YDR502C, strain sam2, active compounds read low): 0.947
- normalized growth (locus YEL003W, strain gim4, active compounds read low): 0.987
- normalized growth (locus YEL037C, strain rad23, active compounds read low): 0.986
- normalized growth (locus YEL061C, strain CIN8 (second series), active compounds read low): 0.991
- normalized growth (locus YEL061C, strain CIN8, active compounds read low): 0.988
- normalized growth (locus YER015W, strain faa2, active compounds read low): 0.992
- normalized growth (locus YER016W, strain bim1, active compounds read low): 0.987
- normalized growth (locus YER110C, active compounds read low): 0.98
- normalized growth (locus YER111C, strain swi4, active compounds read low): 0.997
- normalized growth (locus YER155C, strain BEM2 (second series), active compounds read low): 1.01
- normalized growth (locus YER155C, strain BEM2, active compounds read low): 1.01
- normalized growth (locus YER167W, strain BCK2, active compounds read low): 0.993
- normalized growth (locus YFR010W, strain ubp6, active compounds read low): 0.991
- normalized growth (locus YGL078C, strain dbp3, active compounds read low): 0.98
- normalized growth (locus YGL086W, strain mad1, active compounds read low): 0.997
- normalized growth (locus YGL167C, strain pmr1, active compounds read low): 0.996
- normalized growth (locus YGL173C, strain kem1, active compounds read low): 0.995
- normalized growth (locus YGL227W, strain vid30, active compounds read low): 0.995
- normalized growth (locus YGL240W, strain doc1, active compounds read low): 1.04
- normalized growth (locus YGL248W, strain PDE1, active compounds read low): 0.922
- normalized growth (locus YGL253W, strain hxk2, active compounds read low): 0.976
- normalized growth (locus YGR135W, strain pre9, active compounds read low): 0.942
- normalized growth (locus YGR252W, strain gcn5, active compounds read low): 0.839
- normalized growth (locus YHR013C, strain ard1, active compounds read low): 0.989
- normalized growth (locus YHR027C, strain rpn1, active compounds read low): 0.987
- normalized growth (locus YHR030C, strain SLT2, active compounds read low): 1 and 1.02
- normalized growth (locus YHR079C, strain IRE1 (second series), active compounds read low): 0.992
- normalized growth (locus YHR079C, strain IRE1, active compounds read low): 0.997
- normalized growth (locus YHR094C, strain hxt1, active compounds read low): 0.986
- normalized growth (locus YHR129C, strain ARP1, active compounds read low): 0.974
- normalized growth (locus YHR142W, strain chs7, active compounds read low): 0.903
- normalized growth (locus YHR200W, strain rpn10, active compounds read low): 0.958
- normalized growth (locus YIL066C, strain RNR3, active compounds read low): 0.952
- normalized growth (locus YIL073C, strain SPO22, active compounds read low): 0.936
- normalized growth (locus YIL125W, strain kgd1, active compounds read low): 0.987
- normalized growth (locus YIR030C, strain dcg1, active compounds read low): 0.979
- normalized growth (locus YJL092W, strain hpr5, active compounds read low): 0.978
- normalized growth (locus YJL095W, strain BCK1 (second series), active compounds read low): 0.989
- normalized growth (locus YJL095W, strain BCK1, active compounds read low): 0.83 and 1
- normalized growth (locus YJL115W, strain asf1, active compounds read low): 0.974
- normalized growth (locus YJL129C, strain trk1, active compounds read low): 0.935
- normalized growth (locus YJL134W, strain LCB3, active compounds read low): 0.982
- normalized growth (locus YJL154C, strain vps35, active compounds read low): 0.993
- normalized growth (locus YJL164C, strain tpk1, active compounds read low): 0.95
- normalized growth (locus YJL166W, strain qcr8, active compounds read low): 0.986
- normalized growth (locus YJL168C, strain set2, active compounds read low): 0.996
- normalized growth (locus YJL187C, strain SWE1 (second series), active compounds read low): 0.968
- normalized growth (locus YJL187C, strain SWE1, active compounds read low): 1
- normalized growth (locus YJR043C, strain POL32, active compounds read low): 0.958
- normalized growth (locus YJR066W, strain TOR1, active compounds read low): 0.928
- normalized growth (locus YJR075W, strain HOC1, active compounds read low): 0.968
- normalized growth (locus YKL009W, strain mrt4, active compounds read low): 0.943
- normalized growth (locus YKL068W, active compounds read low): 0.993
- normalized growth (locus YKL085W, strain MDH1 (second series), active compounds read low): 0.99
- normalized growth (locus YKL085W, strain MDH1, active compounds read low): 0.99
- normalized growth (locus YKL160W, strain elf1, active compounds read low): 0.965
- normalized growth (locus YKL190W, strain CNB1, active compounds read low): 0.984
- normalized growth (locus YKR001C, strain vps1, active compounds read low): 0.914
- normalized growth (locus YKR026C, strain gcn3, active compounds read low): 0.993
- normalized growth (locus YKR091W, strain srl3, active compounds read low): 0.994
- normalized growth (locus YLL001W, strain dnm1, active compounds read low): 0.988
- normalized growth (locus YLL026W, active compounds read low): 0.988
- normalized growth (locus YLL041C, strain sdh2, active compounds read low): 0.981
- normalized growth (locus YLR027C, strain aat2, active compounds read low): 0.981
- normalized growth (locus YLR039C, strain RIC1, active compounds read low): 0.696
- normalized growth (locus YLR058C, strain SHM2, active compounds read low): 0.967
- normalized growth (locus YLR102C, strain apc9, active compounds read low): 0.989
- normalized growth (locus YLR113W, strain HOG1, active compounds read low): 0.91
- normalized growth (locus YLR221C, strain rsa3, active compounds read low): 0.949
- normalized growth (locus YLR258W, strain gsy2, active compounds read low): 1.01
- normalized growth (locus YLR262C, strain YPT6 (second series), active compounds read low): 0.855 (active)
- normalized growth (locus YLR262C, strain YPT6, active compounds read low): 0.66
- normalized growth (locus YLR268W, strain sec22, active compounds read low): 0.974
- normalized growth (locus YLR320W, strain mms22, active compounds read low): 0.999
- normalized growth (locus YLR330W, strain CHS5, active compounds read low): 0.985
- normalized growth (locus YLR342W, strain FKS1 (second series), active compounds read low): 0.946
- normalized growth (locus YLR342W, strain FKS1, active compounds read low): 1.01
- normalized growth (locus YLR357W, strain rsc2, active compounds read low): 1.02
- normalized growth (locus YLR370C, strain arc18, active compounds read low): 0.99
- normalized growth (locus YLR371W, strain rom2, active compounds read low): 0.989
- normalized growth (locus YLR384C, strain iki3, active compounds read low): 0.995
- normalized growth (locus YLR418C, strain cdc73, active compounds read low): 0.753 (active)
- normalized growth (locus YML016C, strain PPZ1, active compounds read low): 0.996
- normalized growth (locus YML032C, strain rad52, active compounds read low): 0.91
- normalized growth (locus YML120C, strain ndi1, active compounds read low): 0.949
- normalized growth (locus YML124C, strain tub3, active compounds read low): 0.995
- normalized growth (locus YMR058W, strain fet3, active compounds read low): 0.981
- normalized growth (locus YMR078C, strain ctf18, active compounds read low): 0.981
- normalized growth (locus YMR125W, strain sto1, active compounds read low): 0.985
- normalized growth (locus YMR129W, active compounds read low): 1
- normalized growth (locus YMR205C, strain PFK2, active compounds read low): 1.03
- normalized growth (locus YMR223W, strain ubp8, active compounds read low): 0.925
- normalized growth (locus YMR231W, strain pep5, active compounds read low): 1
- normalized growth (locus YMR307W, strain GAS1, active compounds read low): 0.875
- normalized growth (locus YNL067W, strain RPL9B, active compounds read low): 0.987
- normalized growth (locus YNL071W, strain lat1, active compounds read low): 0.978
- normalized growth (locus YNL183C, strain NPR1, active compounds read low): 0.937
- normalized growth (locus YNL209W, strain ssb2, active compounds read low): 1
- normalized growth (locus YNL233W, strain BNI4, active compounds read low): 0.932
- normalized growth (locus YNL248C, strain rpa49, active compounds read low): 0.93
- normalized growth (locus YNL250W, strain rad50, active compounds read low): 0.965
- normalized growth (locus YNL271C, strain bni1, active compounds read low): 0.977
- normalized growth (locus YNL298W, strain CLA4, active compounds read low): 0.979
- normalized growth (locus YNL307C, strain MCK1, active compounds read low): 0.842 (active)
- normalized growth (locus YNL322C, strain KRE1 (second series), active compounds read low): 0.99
- normalized growth (locus YNL322C, strain KRE1, active compounds read low): 0.991
- normalized growth (locus YNR049C, strain mso1, active compounds read low): 0.986
- normalized growth (locus YNR052C, strain pop2, active compounds read low): 0.98
- normalized growth (locus YOL006C, strain TOP1, active compounds read low): 1.01
- normalized growth (locus YOL012C, strain htz1): 1.02
- normalized growth (locus YOL147C, strain pex11, active compounds read low): 0.989
- normalized growth (locus YOR001W, strain rrp6, active compounds read low): 0.933
- normalized growth (locus YOR061W, strain CKA2, active compounds read low): 0.954
- normalized growth (locus YOR069W, strain VPS5, active compounds read low): 0.988
- normalized growth (locus YOR070C, strain gyp1, active compounds read low): 0.978
- normalized growth (locus YOR080W, strain dia2, active compounds read low): 0.996
- normalized growth (locus YOR083W, strain WHI5, active compounds read low): 0.944
- normalized growth (locus YOR106W, strain vam3, active compounds read low): 0.965
- normalized growth (locus YOR136W, strain idh2, active compounds read low): 0.993
- normalized growth (locus YOR144C, strain elg1, active compounds read low): 0.993
- normalized growth (locus YOR184W, strain ser1, active compounds read low): 0.945
- normalized growth (locus YOR231W, strain MKK1, active compounds read low): 0.965
- normalized growth (locus YOR265W, strain rbl2, active compounds read low): 0.986
- normalized growth (locus YOR270C, strain vph1, active compounds read low): 0.922
- normalized growth (locus YOR290C, strain snf2, active compounds read low): 0.959
- normalized growth (locus YOR316C, strain cot1, active compounds read low): 0.988
- normalized growth (locus YPL051W, strain arl3, active compounds read low): 0.956
- normalized growth (locus YPL078C, strain atp4, active compounds read low): 0.951
- normalized growth (locus YPL106C, strain sse1, active compounds read low): 1.03
- normalized growth (locus YPL240C, strain hsp82, active compounds read low): 0.989
- normalized growth (locus YPL241C, strain CIN2, active compounds read low): 0.995
- normalized growth (locus YPL256C, strain CLN2, active compounds read low): 1.01
- normalized growth (locus YPR119W, strain clb2, active compounds read low): 1
- normalized growth (locus YPR141C, strain kar3, active compounds read low): 0.988
- normalized growth (locus YPR163C, strain tif3, active compounds read low): 0.977
- normalized growth (locus YPR167C, strain met16, active compounds read low): 0.96
- normalized growth (strain wtn01, active compounds read low): 1.02
